Experimental findings from PubChem BioAssay (NCI) are described below.

Some test systems named below: SR leukemia; RPMI-8226 leukemia; OVCAR-8 ovarian; OVCAR-5 ovarian; OVCAR-4 ovarian; SK-OV-3 ovarian; IGROV1 ovarian; OVCAR-3 ovarian; HS 578T breast; NCI/ADR-RES ovarian; T-47D breast; MDA-MB-435 melanoma; SW-620 colon; MCF7 breast; HCT-116 colon; HCC-2998 colon; KM12 colon.
What all share (assay): NCI-60 one-dose screen, 48 h (100 = growth as untreated, 0 = no growth, -100 = all killed)
Holding throughout (settings): 10 µM unless noted

About 83,000 compounds went through this panel and 20% of them were active in at least one assay; those are over-represented in the sample as a whole.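 Single-dose data. Exposure time 48 hours. Values below 10 considered active.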 Unmarked numbers belong to inactive results. Activity calls are given as the source filed them.

For the compound `COc1ccc(C(=O)NCCNc2nccc(-c3c(-c4ccc(F)cc4)nc4sccn34)n2)cc1`, the growth was 44.1% in the experiment with SR leukemia; 40.5% in the experiment on RPMI-8226 leukemia; 49.4% in the experiment on OVCAR-8 ovarian; 62.4% in the experiment with OVCAR-5 ovarian; 80.5% in the experiment with OVCAR-4 ovarian; 70.6% with SK-OV-3 ovarian. Also, the growth with IGROV1 ovarian is 31%; in the experiment on OVCAR-3 ovarian, 80.7%; in the experiment on HS 578T breast, 28.7%; in the experiment on NCI/ADR-RES ovarian, 62.3%; in the experiment on T-47D breast, 58.2%; in the experiment with MDA-MB-435 melanoma, 43.6%. The growth is 52.3% with SW-620 colon, 25.1% in the experiment on MCF7 breast, 31.8% in the experiment on HCT-116 colon and 97% in the experiment with HCC-2998 colon.

`CC(CCN1CCN(CCC(C)CC(C)(C)C)C1CC(C)CC(C)(C)C)CC(C)(C)C` (stereo unspecified): the growth in the experiment with SR leukemia was 5.62% (active); in the experiment on RPMI-8226 leukemia, 76.4%; in the experiment with OVCAR-8 ovarian, 89.8%; with OVCAR-5 ovarian, 90.4%; in the experiment on OVCAR-4 ovarian, 98.2%; with SK-OV-3 ovarian, 96.4%. Moreover, the growth in the experiment with IGROV1 ovarian is 81.7%; with OVCAR-3 ovarian it was 73.3%; in the experiment with HS 578T breast, 112%; with NCI/ADR-RES ovarian, 98.3%; in the experiment on T-47D breast, 91.8%; in the experiment on MDA-MB-435 melanoma, 104%. Besides, the growth in the experiment with SW-620 colon was 89.4%; in the experiment with MCF7 breast, 95.7%; in the experiment with HCT-116 colon it was 60.9%; in the experiment with HCC-2998 colon, 78.2%; in the experiment with KM12 colon it was 91%.

As to `COc1cc(NC(C)CCCN)c2nccc(C)c2c1OC` (stereo unspecified), the growth was 69.4% with SR leukemia; 65.7% in the experiment with RPMI-8226 leukemia; 98.2% in the experiment on OVCAR-8 ovarian; 91.8% in the experiment with OVCAR-5 ovarian; 29% with OVCAR-4 ovarian; 96.1% in the experiment on SK-OV-3 ovarian. Moreover, the growth in the experiment on IGROV1 ovarian was 92.8%; in the experiment on OVCAR-3 ovarian, 44.4%; with HS 578T breast, 87.3%; in the experiment with NCI/ADR-RES ovarian, 98.2%; in the experiment with T-47D breast, 66.7%; in the experiment on MDA-MB-435 melanoma, 106%. Further, the growth in the experiment with SW-620 colon is 83.5%; in the experiment with MCF7 breast, 10.2%; in the experiment with HCT-116 colon, 93.1%; in the experiment on HCC-2998 colon, 96.7%; with KM12 colon, 101%.

For the compound `CCCCCCCCCCCCCCCC[n+]1cccc(C#N)c1`, the growth in the experiment with SR leukemia is -8.5% (active); with RPMI-8226 leukemia, 45.1%; with OVCAR-8 ovarian it was 51.6%; in the experiment with OVCAR-5 ovarian, 79.7%; with OVCAR-4 ovarian, 56.6%; in the experiment on SK-OV-3 ovarian, 100%. Also, the growth in the experiment on IGROV1 ovarian was 69.2%; in the experiment with OVCAR-3 ovarian, 35.5%; in the experiment with HS 578T breast, 96.6%; in the experiment on NCI/ADR-RES ovarian, 96.3%; with T-47D breast, 49.2%; with MDA-MB-435 melanoma, 73.3%. Besides, the growth in the experiment with SW-620 colon is 35.6%; in the experiment with MCF7 breast it was 38.5%; in the experiment on HCT-116 colon, 24%; in the experiment on HCC-2998 colon it was 65.2%; in the experiment on KM12 colon, 44.4%.

Turning to `CC1CCCCC[N+]12CCCC2` (stereo unspecified), the growth in the experiment with SR leukemia was 91.7%; in the experiment with RPMI-8226 leukemia, 100%; in the experiment on OVCAR-8 ovarian it was 101%; in the experiment with OVCAR-5 ovarian, 106%; in the experiment with OVCAR-4 ovarian it was 113%; in the experiment on SK-OV-3 ovarian it was 98.1%. Moreover, the growth was 102% in the experiment on IGROV1 ovarian; 116% in the experiment on OVCAR-3 ovarian; 112% with HS 578T breast; 111% in the experiment on NCI/ADR-RES ovarian; 107% with T-47D breast; 100% in the experiment with MDA-MB-435 melanoma. For the same compound, the growth in the experiment on SW-620 colon was 107%; in the experiment on MCF7 breast, 97.2%; in the experiment with HCT-116 colon, 109%; in the experiment with HCC-2998 colon, 117%; in the experiment with KM12 colon it was 106%.

Regarding `O=c1c2c(c3ccccc3n1-c1ccccc1)NC(=S)NC2c1ccc(Cl)cc1` (stereo unspecified), the growth is 26% with SR leukemia; 8.62% (active) in the experiment on RPMI-8226 leukemia; 41.3% with OVCAR-8 ovarian; 45.5% with OVCAR-5 ovarian; 76% in the experiment on OVCAR-4 ovarian; 50.3% in the experiment on SK-OV-3 ovarian. For the same compound, the growth in the experiment with IGROV1 ovarian was 40.1%; in the experiment with OVCAR-3 ovarian, 47.5%; with HS 578T breast, -3.16% (active); in the experiment on NCI/ADR-RES ovarian, 78.3%; in the experiment with T-47D breast, 67.4%; in the experiment on MDA-MB-435 melanoma, 30.4%. In addition, the growth with SW-620 colon is 57.1%; in the experiment with MCF7 breast, 60%; in the experiment on HCT-116 colon, 16.1%; with HCC-2998 colon, 35.7%.

As for `N#Cc1c2cccnc2c2nnc3cc(Cl)c(Cl)cc3n12`, the growth in the experiment with SR leukemia was 5.53% (active); with RPMI-8226 leukemia it was 35.3%; in the experiment with OVCAR-8 ovarian, -19.5% (active); with OVCAR-5 ovarian it was 89.3%; in the experiment with OVCAR-4 ovarian it was -4.97% (active); in the experiment with SK-OV-3 ovarian, 90%. For the same compound, the growth was 10.6% in the experiment with IGROV1 ovarian; -9.66% (active) with OVCAR-3 ovarian; -56.8% (active) in the experiment with HS 578T breast; -5.61% (active) in the experiment with NCI/ADR-RES ovarian; 25.9% with T-47D breast; 84.4% in the experiment with MDA-MB-435 melanoma. In addition, the growth in the experiment with SW-620 colon was -39% (active); with MCF7 breast, 1.41% (active); in the experiment on HCT-116 colon, -73.1% (active); with HCC-2998 colon, 13.4%; with KM12 colon it was 47.5%.

Turning to `O=C(Nc1ccc(-n2cc(-c3ccncc3)c(-c3ccc(Cl)c(O)c3)n2)cc1)c1ccc(Cl)c(C(F)(F)F)c1`, the growth with SR leukemia was -13.4% (active); with RPMI-8226 leukemia, -42.7% (active); with OVCAR-8 ovarian it was -1.91% (active); in the experiment with OVCAR-5 ovarian, 52.6%; with OVCAR-4 ovarian, 40.6%; in the experiment with SK-OV-3 ovarian, 14.4%. The growth with IGROV1 ovarian was 27.5%; in the experiment with OVCAR-3 ovarian, -24.9% (active); with HS 578T breast, -53.7% (active); with NCI/ADR-RES ovarian it was 29.4%; with T-47D breast, 47.2%; in the experiment on MDA-MB-435 melanoma, 3.99% (active). In addition, the growth is -79.4% (active) with SW-620 colon; 6.22% (active) in the experiment on MCF7 breast; -100% (active) in the experiment with HCT-116 colon; 5.55% (active) with HCC-2998 colon; 3.31% (active) in the experiment on KM12 colon.

As for `COc1cccc(NC(=O)NCCNc2nccc(-c3c(-c4ccc(F)cc4)nc4sccn34)n2)c1`, the growth was 88.3% in the experiment on SR leukemia; 82.2% with RPMI-8226 leukemia; 65.5% in the experiment with OVCAR-8 ovarian; 87% with OVCAR-5 ovarian; 96% in the experiment on OVCAR-4 ovarian; 77.9% in the experiment with SK-OV-3 ovarian. The growth was 60.5% in the experiment on IGROV1 ovarian; 90.4% in the experiment with OVCAR-3 ovarian; 110% in the experiment on HS 578T breast; 91.2% in the experiment with NCI/ADR-RES ovarian; 71.8% with T-47D breast; 76.9% in the experiment with MDA-MB-435 melanoma. Moreover, the growth in the experiment with SW-620 colon was 101%; in the experiment on MCF7 breast, 32%; in the experiment with HCT-116 colon it was 67.8%; in the experiment on HCC-2998 colon it was 105%; in the experiment with KM12 colon, 87.7%.
